Results filed as inconclusive are left out. Values without a mark were called inactive. Activity calls are given as the source filed them. The call rests on the fitted dose curve; in most records, active means well fitted curve in the direction sought with a large enough effect; inconclusive means small, poorly fitted or top-dose-only effect, or another doubt; inactive means no such curve, though single readings can be large; an effect the other way counts as inactive or inconclusive.

In assay [1] the target is Rap guanine nucleotide exchange factor 3 (Homo sapiens) (UniProt O95398). Briefly: Confirmatory qHTS for antagonist of cAMP-regulated guanine nucleotide exchange factor 3 (EPAC1) (AID 1645880). Further: nearly all actives have a fitted effect of over 55% in size. Further: potency means the concentration at half of the fitted maximal effect.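 On activity, negative = inhibition: plate controls were DMSO only for no effect and full effect of the ATA control for full effect.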 To be noted: EPAC1 Rap1B-BODIPY-GDP exchange, fluorescence; activity, negative = inhibition: at 115 µM (top of the series). In outline:
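Released BODIPY-GDP fluoresces less than Rap1-bound BODIPY-GDP; the signal is followed at 480/540 nm at 5-min intervals over 30 min, after 5 min at room temperature. Reactions contain 100 nM EPAC1, 250 nM RAP1B-BODIPY-GDP and 50 uM GDP; results are normalized to ATA and DMSO.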
Background: In qHTS, concentration-response curves come from the screen itself.

Assay [2] shares this target. Briefly: Confirmatory qHTS for agonist of cAMP-regulated guanine nucleotide exchange factor 3 (EPAC1) (AID 1645881).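 Further: EPAC1 catalysed release of BODIPY-GDP from Rap1B seen as fluorescence loss; 100% = effect of cAMP agonist control; nearly all actives have a fitted effect of over 75% in size.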
The target of assay [3] is Rap guanine nucleotide exchange factor 4 (Homo sapiens) (UniProt Q8WZA2). Nature of the assay: Confirmatory qHTS for agonist of cAMP-regulated guanine nucleotide exchange factor 4 (EPAC2) (AID 1645884).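 Further: nucleotide exchange releases bodipy-GDP from Rap1 and this lowers its fluorescence; on the % scale 0 is the no-effect control and ±100 the full control effect; nearly all actives have a fitted effect of over 65% in size.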
Chain of Rap guanine nucleotide exchange factor 4 (Homo sapiens) (Q8WZA2 whole entry, looked up): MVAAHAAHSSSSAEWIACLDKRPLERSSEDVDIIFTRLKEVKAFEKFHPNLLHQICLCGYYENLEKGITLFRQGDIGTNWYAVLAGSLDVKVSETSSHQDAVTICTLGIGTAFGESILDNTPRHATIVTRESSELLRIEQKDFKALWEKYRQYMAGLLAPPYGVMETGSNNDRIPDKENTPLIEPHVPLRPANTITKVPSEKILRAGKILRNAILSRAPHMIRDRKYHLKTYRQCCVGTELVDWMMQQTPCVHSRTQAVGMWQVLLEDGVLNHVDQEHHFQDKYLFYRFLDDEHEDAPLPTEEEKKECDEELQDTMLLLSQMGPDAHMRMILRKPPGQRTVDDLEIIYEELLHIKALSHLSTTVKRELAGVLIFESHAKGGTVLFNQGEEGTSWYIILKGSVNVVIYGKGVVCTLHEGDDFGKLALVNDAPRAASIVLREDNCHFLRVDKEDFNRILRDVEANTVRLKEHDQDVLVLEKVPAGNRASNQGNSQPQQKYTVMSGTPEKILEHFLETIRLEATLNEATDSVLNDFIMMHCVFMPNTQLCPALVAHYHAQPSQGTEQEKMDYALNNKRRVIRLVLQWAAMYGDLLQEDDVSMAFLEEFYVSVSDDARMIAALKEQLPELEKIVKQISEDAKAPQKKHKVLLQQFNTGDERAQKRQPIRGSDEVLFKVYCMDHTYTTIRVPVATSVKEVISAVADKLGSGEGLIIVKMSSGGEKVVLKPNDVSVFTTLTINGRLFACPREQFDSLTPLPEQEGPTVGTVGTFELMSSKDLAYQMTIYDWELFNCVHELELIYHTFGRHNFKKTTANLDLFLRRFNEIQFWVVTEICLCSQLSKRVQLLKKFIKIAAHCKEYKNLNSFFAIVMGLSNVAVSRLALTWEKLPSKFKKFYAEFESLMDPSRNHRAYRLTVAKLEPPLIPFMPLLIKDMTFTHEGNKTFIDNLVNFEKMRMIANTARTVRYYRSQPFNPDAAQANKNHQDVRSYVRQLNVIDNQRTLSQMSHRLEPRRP
The target is the same in assay [4]. Nature of the assay: Confirmatory qHTS for antagonist of cAMP-regulated guanine nucleotide exchange factor 4 (EPAC2) (AID 1645885). Further: nearly all actives have a fitted effect of over 25% in size. Further: potency means the concentration at half of the fitted maximal effect. On activity change, negative = inhibition: on the % scale 0 is the no-effect control and ±100 the full control effect.
Assay [5] has as its target Rap guanine nucleotide exchange factor 3 (Homo sapiens) (UniProt O95398). Briefly: Counterscreen qHTS for antagonist of cAMP-regulated guanine nucleotide exchange factor 3 (EPAC1) (AID 1645888). Further: % of control where 0% means no effect. In outline: (§1)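 Measured: fluorescence of BODIPY-GDP bound to Rap1B, which falls as exchange proceeds. Conditions include 50 uM competing GDP, 5 and 30 min reads, and a later cAMP challenge for antagonist detection.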
In general terms: Counterscreens check selectivity or assay interference.

The target is the same in assay [6]. Briefly: Counterscreen qHTS for agonist of cAMP-regulated guanine nucleotide exchange factor 3 (EPAC1) (AID 1645889). Further: % of control where 0% means no effect; nearly all actives have a fitted effect of over 40% in size. The method, boiled down:
as §1

Chain of Rap guanine nucleotide exchange factor 3 (Homo sapiens) (O95398 whole entry, looked up): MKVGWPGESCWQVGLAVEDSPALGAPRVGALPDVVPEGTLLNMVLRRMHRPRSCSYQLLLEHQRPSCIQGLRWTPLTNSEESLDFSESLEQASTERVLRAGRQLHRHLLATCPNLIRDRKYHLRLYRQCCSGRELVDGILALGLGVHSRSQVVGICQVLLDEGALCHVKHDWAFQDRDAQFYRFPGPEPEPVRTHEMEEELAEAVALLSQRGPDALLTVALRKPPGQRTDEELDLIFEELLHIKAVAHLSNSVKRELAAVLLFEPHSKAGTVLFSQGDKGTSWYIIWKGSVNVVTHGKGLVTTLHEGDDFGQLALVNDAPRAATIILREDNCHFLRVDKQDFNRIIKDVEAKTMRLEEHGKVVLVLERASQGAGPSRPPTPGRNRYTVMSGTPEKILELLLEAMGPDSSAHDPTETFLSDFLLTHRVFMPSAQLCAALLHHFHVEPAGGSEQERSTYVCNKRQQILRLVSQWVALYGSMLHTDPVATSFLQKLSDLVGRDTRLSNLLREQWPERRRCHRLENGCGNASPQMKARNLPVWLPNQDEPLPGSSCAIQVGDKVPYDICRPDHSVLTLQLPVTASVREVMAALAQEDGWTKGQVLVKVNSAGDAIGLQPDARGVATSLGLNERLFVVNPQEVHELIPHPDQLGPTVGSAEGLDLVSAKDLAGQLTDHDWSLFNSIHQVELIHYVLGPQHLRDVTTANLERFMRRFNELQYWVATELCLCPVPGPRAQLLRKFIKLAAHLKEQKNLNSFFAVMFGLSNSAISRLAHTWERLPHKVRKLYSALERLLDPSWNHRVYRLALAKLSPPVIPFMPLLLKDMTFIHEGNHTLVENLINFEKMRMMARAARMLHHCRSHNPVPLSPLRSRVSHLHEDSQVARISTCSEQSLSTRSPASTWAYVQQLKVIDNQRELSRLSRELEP

Take `O=C(O)c1ccc(N/N=C/c2cccc(C(F)(F)F)c2)cc1`: the Potency result in assay [1], in assay [2], in assay [3], in assay [4], in assay [5] and in assay [6] was “inactive” in each case.
`CCCn1c(=O)n(C)c(=O)c2c(SCC(=O)NCc3ccco3)nc(C3CC3)nc21`: the Potency entry in assay [1], in assay [2], in assay [3], in assay [4], in assay [5] and in assay [6] was “inactive” in each case.
As to `CCCc1nc2ccc(C(=O)OC)cn2c1Cc1ccccc1`, the Potency result in assay [1], in assay [2], in assay [3], in assay [5] and in assay [6] was “inactive” in each case. In addition, in assay [4], the Potency was 33.8 µM (active).
For `COc1ccc(/C=N\NC(=O)c2cc3c(ccc4ccccc43)o2)cc1O`, the Potency entry in assay [1], in assay [2] and in assay [4] was “inactive” each time. The activation in assay [3] is 5.26% [at 17.1 µM, percent relative to cAMP agonist control]; in assay [6], 29.4% [at 30.8 µM]. Moreover, the activity change, negative = inhibition in assay [5] is 0.0783% [at 30.8 µM].
On to `Cc1c2cn[nH]c(=O)c2c(C)n1-c1ccccc1`, for which the Potency entry in assay [1], in assay [2], in assay [3], in assay [4], in assay [5] and in assay [6] was “inactive” each time.
Take `O=C1C(=Cc2ccco2)CCC1=Cc1ccco1`: the Potency result in assay [1], in assay [2], in assay [3], in assay [5] and in assay [6] was “inactive” in each case. Also, the Potency in assay [4] is 60.1 µM (active).
For `C/C(=N\NS(=O)(=O)c1ccccc1)c1cc(Cl)cc(Cl)c1O`, the Potency was 33.8 µM (active) in assay [1] and 21.3 µM (active) in assay [4]. Besides, the Potency result in assay [2], in assay [3], in assay [5] and in assay [6] was “inactive” in each case.
As for `COc1cccc(-c2nc(SCC(=O)Nc3nc(-c4ccccc4)c(C)s3)[nH]c(=O)c2C#N)c1`, the Potency in assay [1] is 75.7 µM (active). Also, the Potency entry in assay [2], in assay [3], in assay [4], in assay [5] and in assay [6] was “inactive” in each case.
With `COc1ccc(-c2cc3c(c4c2ccn4C)C2CCC3O2)cc1OC` (stereo not given), the Potency entry in assay [1], in assay [2] and in assay [4] was “inactive” throughout. Besides, the activation in assay [3] is 6.95% [at 17.1 µM, percent relative to cAMP agonist control]; in assay [6] it was 10.3% [at 30.8 µM]. In addition, the activity change, negative = inhibition in assay [5] was 9.79% [at 30.8 µM].
Turning to `Cc1sc2ncnc(N3CCC(C(=O)Nc4ccccc4C(C)(C)C)CC3)c2c1C`, the Potency result in assay [1], in assay [2], in assay [3], in assay [4], in assay [5] and in assay [6] was “inactive” throughout.
Take `O=c1[nH][nH]c(-c2ccccc2O)c1C(C[N+](=O)[O-])c1ccc(Cl)cc1Cl` (stereo not given): the Potency entry in assay [1], in assay [2], in assay [3], in assay [4], in assay [5] and in assay [6] was “inactive” in each case.
For the compound `O=C(CN(Cc1ccco1)C(=O)c1ccc(Cl)cc1)Nc1c(Cl)cc(Cl)cc1Cl`, the Potency entry in assay [1], in assay [2], in assay [3], in assay [4], in assay [5] and in assay [6] was “inactive” throughout.
Consider `Cc1ccc(N=Cc2cc(Cc3ccccc3Cl)cc([N+](=O)[O-])c2O)c(O)c1`, for which the Potency in assay [1] is 10.7 µM (active). Besides, the Potency entry in assay [2], in assay [3], in assay [4], in assay [5] and in assay [6] was “inactive” throughout.
In the case of `COc1cc(NS(=O)(=O)c2cc3[nH]c(=O)c(=O)[nH]c3cc2C)cc(OC)c1OC`, the Potency entry in assay [1], in assay [2] and in assay [4] was “inactive” each time. Besides, the activation in assay [3] was 2.04% [at 17.1 µM, percent relative to cAMP agonist control]; in assay [6], 12.2% [at 30.8 µM]. Also, in assay [5], the activity change, negative = inhibition was -5.07% [at 30.8 µM].
As to `CCOC(=O)C1(c2ccccc2)SC(C(=O)OCC)(c2ccccc2)S1` (stereo not given), the Potency result in assay [1], in assay [2], in assay [3], in assay [5] and in assay [6] was “inactive” in each case. In addition, in assay [4], the Potency was 53.6 µM (active).
`Cc1ccc(OCC(=O)OC(C)CN(C)Cc2ccccc2)cc1` (stereo not given): the Potency result in assay [1], in assay [2] and in assay [4] was “inactive” throughout. For the same compound, the activation in assay [3] was 4.43% [at 17.1 µM, percent relative to cAMP agonist control]; in assay [6] it was 10.6% [at 30.8 µM]. For the same compound, the activity change, negative = inhibition in assay [5] was 8.78% [at 30.8 µM].
For `Cc1ccn2c(=O)c(NC(=O)c3ccc(Br)o3)c(C)nc2c1`, the Potency entry in assay [1], in assay [2] and in assay [4] was “inactive” each time. Moreover, the activation in assay [3] was 4.58% [at 17.1 µM, percent relative to cAMP agonist control]; in assay [6], -2.62% [at 30.8 µM]. The activity change, negative = inhibition in assay [5] is -1.7% [at 30.8 µM].
Turning to `Cc1ccccc1N=C(c1ccccc1)C1C(=O)c2ccccc2C1=O`, the Potency result in assay [1], in assay [2] and in assay [4] was “inactive” throughout. In addition, the activation in assay [3] was 8.41% [at 17.1 µM, percent relative to cAMP agonist control]; in assay [6] it was 13.3% [at 30.8 µM]. Further, the activity change, negative = inhibition in assay [5] is -5.51% [at 30.8 µM].
As to `COC(=O)c1cc2occc2n1Cc1cccc(C)c1`, the Potency entry in assay [1], in assay [2], in assay [3], in assay [4], in assay [5] and in assay [6] was “inactive” throughout.
With `N#Cc1c(-c2cccs2)nc(SCc2ccc(Cl)cc2)[nH]c1=O`, the Potency in assay [1] was 42.6 µM (active). Besides, the Potency entry in assay [2], in assay [3], in assay [4], in assay [5] and in assay [6] was “inactive” in each case.
